Test results taken from PubChem BioAssay AID588343 (Broad Institute, 2011).
The campaign covered roughly 1,200 compounds. About 650 (54%) were called active. Not shown: some 5% with an inconclusive outcome.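 Rule for the calls: active = signal-lowering curve whose fitted half-maximal concentration is at or below ten times the top valid dose tested; inconclusive = flat curve with 30 to 70% inhibition, or poor fit; inactive = signal increase, flat within 30%, or potency beyond limit.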 The set was probably picked from earlier hits. A selection follows. Results with a measured potency or affinity are listed apart.

assay: inhibitors of LMP1-driven NF-kB reporter, dose response, cell-based, HEK293, luciferase, cherry-pick (AID 588343); settings: HEK293 LMP1 TES2 NF-kB luciferase reporter, 16 h; series mostly up to 35 µM; activity change, negative = inhibition: at the top concentration;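 note: 0% = median of neutral control wells and -100% = MG132 positive control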

Structure (SMILES)	activity change, negative = inhibition
COc1ccc(CN2C(=O)c3cccnc3C2Nc2cc(Cl)ccc2OC)cc1 (centres undefined)	7.84% (inactive)
O=C(COC(=O)c1cc2ccccc2cc1O)NCc1ccccc1	2.44% (inactive)
COc1ccc(-c2nc(C)ncc2-c2ccccc2)c(O)c1	14% (inactive)
O=C(Nc1ccccn1)NC1CCCCC1	25.1% (inactive)
Cc1ccc(NC(=O)NNS(=O)(=O)c2ccc(Br)cc2)cc1	-5.64% (inactive)
CC1CN(c2cc(=O)n(-c3ccccc3)c(=O)[nH]2)CC(C)O1 (centres undefined)	9.32% (inactive)
Cc1ccc(-n2nc(C(=O)NCc3ccc(C)o3)c3c4ccccc4n(C)c3c2=O)cc1	1.78% (inactive)
Nc1nc(N)nc(-c2cc(Cl)ccc2Cl)n1	1.16% (inactive)
COc1ccccc1NC(=O)Cn1nnc(-c2ccccc2NS(=O)(=O)c2ccccc2)n1	13.3% (inactive)
CC1CCCN(C(=O)COC(=O)c2n[nH]c3ccccc23)C1 (centres undefined)	-9.33% (inactive)
COc1ccc(-c2[nH]ncc2/C=N\NS(=O)(=O)c2ccc(Cl)cc2)cc1	-21.3% (inactive)
COc1ccc(S(=O)(=O)NCC(c2cccnc2)N2CCN(c3ccc(F)cc3)CC2)cc1C (centres undefined)	-9.56% (inactive)
CC1(C)CC(=O)C(CC2=C(O)CC(C)(C)CC2=O)=C(O)C1	-2.16% (inactive)
CSc1ccccc1OCc1cc(C(=O)N2CCC[C@H]2C(N)=O)no1	-1.13% (inactive)
COc1ccccc1OCc1ccc(C(=O)c2ccccc2)cc1	12.8% (inactive)
Cc1ccc(C(=O)NCC(=O)N(C)Cc2cccc(F)c2)s1	-9.68% (inactive)
CCCC(=O)C1=C(O)C(C(=O)OC)C(C)(C)CC1=Nc1ccncc1 (centres undefined)	19.9% (inactive)
CSc1ccccc1NC(=O)CN1CCCCC1C (centres undefined)	13.4% (inactive)
CCSc1nnc(NC(=O)CCn2c(=O)oc3ccccc32)s1	4.22% (inactive)
CCOc1cc(C(=O)OC(C)C(=O)Nc2ncc(Cl)cc2Cl)ccc1OCC(=O)N1CCOCC1 (centres undefined)	8.92% (inactive)
O=C(CN1C(=O)c2ccccc2C1=O)NNC1=NS(=O)(=O)c2ccccc21	-3.6% (inactive)
Cc1onc(-c2c(Cl)cccc2Cl)c1C(=O)N[C@@H]1C(=O)N2[C@@H]1SC(C)(C)[C@@H]2C(=O)O	-8.5% (inactive)
COc1ccccc1N1CCN(CCCNC(=O)C2CCCN(c3ncnc4c3nc3n4CCCCC3)C2)CC1 (centres undefined)	0.249% (inactive)
C=CCN1CCN(C(CC(C)C)c2nnnn2CCOC)CC1 (centres undefined)	-11.1% (inactive)
Cn1c(CC(=O)Nc2ccc(F)cc2)nnc1SCC(=O)Nc1nncs1	10.7% (inactive)
O=C(Cn1nc(C(F)(F)F)c2c1CCC2)NC1CCCCC1	-2.62% (inactive)

Structure (SMILES)	activity change, negative = inhibition
O=C(O)CCc1nc(-c2ccc(Cl)cc2)no1	4.11% (inactive)
O=C(CCCN1C(=O)[C@H]2CC=CC[C@H]2C1=O)NCc1nc(-c2ccc(Cl)cc2)no1	-18.8% (inactive)
Cc1ccccc1NC(=O)CN1C(=O)S/C(=C\c2cccn2-c2cccc(C(=O)O)c2)C1=O	-6.82% (inactive)
COc1ccc(NC(=O)CCS(=O)(=O)c2ccc3c(c2)CCN3C(C)=O)cc1	-5.97% (inactive)
COc1ccc(N2C(=O)C(=O)/C(=C(/O)c3ccc(C)cc3)C2c2cccnc2)cc1 (centres undefined)	15.4% (inactive)
COC(=O)c1ccc(COc2ccccc2/C=C/C(=O)c2ccc(OCC(=O)O)cc2)cc1	28.1% (inactive)
CC(=O)Nc1ccc(OCCCNC(=O)c2c(-c3ccccc3)noc2C)cc1	-11.5% (inactive)
Cc1ccc(C)c(S(=O)(=O)N2CCN(CC(=O)N3CCc4ccccc4C3)CC2)c1	-3.25% (inactive)
CCc1c(C)nc2cc(-c3ccc(OC)c(OC)c3)nn2c1NCC1CC1	-3.66% (inactive)
NC(=O)C1(Nc2ccc([N+](=O)[O-])cc2)CCCC1	34.6% (inactive)
O=C(C1CCCCC1)N1CCN(c2ncccn2)CC1	3.25% (inactive)
CCN(CC)Cc1cc(Nc2ccnc3cc(Cl)ccc23)ccc1O	101% (inactive)
O=C1CCC(C(=O)N2CCCCCC2)CN1CCc1ccc(Cl)cc1 (centres undefined)	16.5% (inactive)
CCCCCC(=O)N1CCN(c2ccc(C(C)=O)cc2F)CC1	-3.82% (inactive)
COc1ccc(OC)c2[nH]c(=O)c(CCNC(=O)c3ccc(S(=O)(=O)N(C)C)cc3)cc12	-1.61% (inactive)
O=C(c1sc2cc([N+](=O)[O-])ccc2c1Cl)N1CCOCC1	-5.85% (inactive)
COc1ccc(-c2cn3nc4c(nc3n2)CCCC4)cc1	16.5% (inactive)
CC(C)(C)c1cc(C(=O)NNC(=O)Nc2cccc(Cl)c2)n(Cc2ccccc2)n1	-29.9% (inactive)
O=C(O)c1cccc(NC(=O)c2cn(-c3ccccc3)nc2-c2ccc(F)cc2)c1	-4.64% (inactive)
O=C(CCC(=O)NNC(=O)Nc1cccc(Cl)c1)NCc1ccccc1	5.6% (inactive)
CC(CN1CCCCC1)OC(=O)c1ccc2c(c1)OCO2 (centres undefined)	11.2% (inactive)
COc1cccc(CC(=O)NNC(=O)c2ccc3c(c2)OCO3)c1	28.4% (inactive)
COC(=O)C1=C(C)N(CCCC(=O)O)C(=O)NC1c1cccc(Cl)c1Cl (centres undefined)	10.5% (inactive)
COc1ccc(CN(C(=O)c2nsc(Cl)c2Cl)C(C(=O)NC2CCCC2)c2ccc(C)cc2)cc1 (centres undefined)	-2.71% (inactive)
Cn1cc(SCC(=O)NCC2CCCO2)c2ccccc21 (centres undefined)	2.79% (inactive)
CCc1nnc(NC(=O)c2ccc(S(=O)(=O)N3CCOCC3)cc2)s1	0.338% (inactive)

Structure (SMILES)	activity change, negative = inhibition
CN(Cc1ccc(F)cc1)C(=O)CN1CCN(S(=O)(=O)c2ccc3c(c2)OCCCO3)CC1	-8.59% (inactive)
Cc1c(C=O)c2ccccn2c1C(=O)c1ccccc1Cl	-10.8% (inactive)
COc1cc(/C=N/NC(=O)c2cccc(S(=O)(=O)N3CCOCC3)c2)cc(OC)c1O	0.063% (inactive)
CC(=O)c1ccccc1OCC(=O)Nc1cccc(S(=O)(=O)N2CCCC2)c1	27.2% (inactive)
Cc1ccc(S(=O)(=O)N2CCCCC2)cc1NC(=O)CNc1ccccc1N1CCCC1=O	20% (inactive)
Cc1ccc(-c2nnn(CC(=O)N(Cc3ccco3)C(C(=O)NC(C)(C)C)c3ccncc3)n2)o1 (centres undefined)	0.887% (inactive)
COc1ccc(/C=N/NC(=O)COc2ccccc2-c2ccccc2)cc1	-5.95% (inactive)
CCOC(=O)Cc1csc(N/N=C\c2ccc(N(C)C)cc2)n1	-10.4% (inactive)
COc1ccccc1C(=O)NC(=O)CSc1nnc(N)s1	3.08% (inactive)
Cc1ccc(N(Cc2cc3ccccc3[nH]c2=O)C(=O)c2ccco2)c(C)c1	7.13% (inactive)
Cc1ccc(CN2C(=O)CCC2C(=O)NCCCN2CCC(C)CC2)cc1 (centres undefined)	-7.63% (inactive)
COc1ccc(N2CCN(CCNC(=O)CCCn3c(=O)[nH]c4cc(Cl)ccc4c3=O)CC2)cc1	5.67% (inactive)
COc1ccc(-c2nc(CS(=O)CC(=O)NCc3ccc(Cl)cc3)c(C)o2)cc1 (centres undefined)	12.4% (inactive)
CC1CC(C)CN(S(=O)(=O)c2ccc(NC(=O)CCN3C(=O)C4CC=CCC4C3=O)cc2)C1 (centres undefined)	-5.72% (inactive)
CC1(C)CN(Cc2ccccc2)C(=O)[C@H]1CC(=O)Nc1ccccc1	-7.78% (inactive)
CC(C)(C)c1nc2c(s1)CCc1onc(-c3ccc(Br)cc3)c1-2	-1.55% (inactive)
O=C(O)c1ccc(C=NNC(=O)c2cccc3ccccc23)cc1	-11.7% (inactive)
CS(=O)(=O)Nc1ccc(C2=NN(S(C)(=O)=O)C(c3ccccc3)C2)cc1 (centres undefined)	8.63% (inactive)
CC(=O)NC(CCS(C)(=O)=O)C(=O)Nc1ccc(Cl)c(Cl)c1 (centres undefined)	-1.94% (inactive)
Cc1cc(C)c(OCCn2ccnc2)c(C)c1	26.1% (inactive)
COCCn1c(SCCN2CCOCC2)nc2c1c(=O)[nH]c(=O)n2C	2.32% (inactive)
CN1CCN(C(=O)C2=C[C@@H](C(C)(C)C)C[C@@H](OCc3ccc(CO)cc3)O2)CC1	7.97% (inactive)
COC(=O)[C@H](C)[C@H]1C[C@]1(C)[C@H](NC(=O)OCc1ccccc1)c1ccccc1	-3.31% (inactive)
Cc1nc(C)n(C(C)CNC(=O)c2ccco2)n1 (centres undefined)	10% (inactive)
O=C1CCCN2N=C(SCC(=O)Nc3ccc(Br)cc3)SC2=N1	16.1% (inactive)
CSc1nc(C)cc(C)c1C#N	-9.57% (inactive)

Structure (SMILES)	activity change, negative = inhibition
CC(=O)c1ccc(-n2nnnc2SCC(=O)N2CCc3ccccc3C2)cc1	-15.1% (inactive)
CCSc1nnc(NC(=O)CSc2nnc(-c3c[nH]c4ccccc34)n2CC)s1	37.4% (inactive)
COc1ccc(S(=O)(=O)N2CCN(CC(=O)Nc3cc(OC)cc(OC)c3)CC2)cc1	16.4% (inactive)
COc1ccc(C(=O)CN(CCC(=O)O)S(=O)(=O)c2ccc([N+](=O)[O-])cc2)cc1	-5.91% (inactive)
Cc1cccc(S(=O)(=O)N2CCCc3ccccc32)c1	-11.4% (inactive)
COc1cc(C(c2sc3nc(C)nn3c2O)N2CCc3ccccc3C2)cc(OC)c1OC (centres undefined)	-5.62% (inactive)
O=C(OCc1ccccc1F)c1cc2ccccc2cc1O	17.9% (inactive)
Nc1cc(=O)[nH]c(SCCSc2cc(Cl)ccc2Cl)n1	-26.3% (inactive)
OCCN(CCO)CC(O)COCCC12CC3CC(CC(C3)C1)C2 (centres undefined)	22.3% (inactive)
CN=C1S/C(=C\c2ccc(O)c(Br)c2)C(=O)N1C	5% (inactive)
CC(=O)OCC(=O)[C@@]1(O)CC[C@H]2[C@@H]3CCC4=CC(=O)CC[C@]4(C)[C@H]3[C@@H](O)C[C@@]21C	-18.4% (inactive)
Cc1cccc(-n2c(O)c(C=Nc3c(C)n(C)n(-c4ccccc4)c3=O)c3ccccc3c2=O)n1	5.7% (inactive)
O=c1c(O)c(-c2ccc(O)c(O)c2)oc2cc(O)cc(O)c12	17.5% (inactive)
CN(Cc1ccccc1)c1nc(N)c([N+](=O)[O-])c(NCc2ccccc2)n1	26.4% (inactive)
COc1ccccc1C(=O)Nc1c[nH]c(=O)[nH]c1=O	-8.44% (inactive)
COc1ccc(N2C(=O)C(Cl)=C(NCc3ccccc3)C2=O)cc1	0.637% (inactive)
COc1ccc(N2Cc3cccc(C(=O)NC(C)CCc4ccco4)c3C2=O)cc1 (centres undefined)	2.7% (inactive)
Cc1cc(=O)[nH]c(=S)[nH]1	-0.637% (inactive)
C=CC[N+](C)(C)C/C(Cl)=C(\Cl)c1ccccc1	-4.54% (inactive)
O=c1cc(C2CCCCC2)[nH]c(=O)[nH]1	-3.35% (inactive)
CC(C)NC(=O)N(C)C[C@H]1Oc2c(NC(=O)Nc3ccc4c(c3)OCO4)cccc2C(=O)N([C@H](C)CO)C[C@@H]1C	15.6% (inactive)
Cc1ccc(S(=O)(=O)N2CCN(C(=O)COC(=O)COc3ccc(Cl)cc3)CC2)c(C)c1	10.8% (inactive)
COc1cc2cc(C(=O)N3CCN(c4ccccc4OC)CC3)[nH]c2cc1OC	13.6% (inactive)
CCC(C)N1C(=O)CCC1C(=O)N1CCN(c2ccc(F)cc2)CC1 (centres undefined)	2% (inactive)
O=C1c2cccc3c(O)ccc(c23)C(=O)N1c1ccc(Cl)cc1	-19.5% (inactive)
O=C(CC(c1ccc(F)cc1)c1ccco1)N1CCOCC1 (centres undefined)	14.7% (inactive)
